B2AR ag: beta2AR agonists driving receptor internalization, primary screen, cell-based, FAP fluorogen, flow cytometry. Am2.2-beta2AR cells. response, % (concentration not given with the values). hit rate 0.43% among 340,000. AID 504454, 2011;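 active = response above a set limit, near 3 SD of response in nonfluorescent compounds, cut at about 42% in these data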
MEKK2wt PB1 HTS: modulators of MEK5 binding to wildtype MEKK2, primary screen, biochemical, multiplex bead flow cytometry, Alexa488-MEK5; AID 1531, 2009; hit rate 1.1% among 290,000; binding response (% of control), % at 10 µM; Alexa488-MEK5 binding to MEKK2 WT; actives lie on both sides; Mitogen-activated protein kinase kinase kinase 2 (Homo sapiens), Q9Y2U5; in the data active = binding response below about 67% or above about 130%
MEKK3 PB1 HTS: modulators of MEKK3-MEK5 PB1 binding, primary screen, biochemical, wildtype MEKK3, multiplex bead flow cytometry, Alexa488-MEK5. bead-based flow cytometry, Alexa488-MEK5 binding to MEKK3; actives lie on both sides; 0 = blocked by unlabeled MEK5, 100 = vehicle. binding response (% of control), % at 10 µM. hit rate 1.4% among 290,000;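 active = binding response more than 3 SD above or below the average of its plate-row segment, actives on both sides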;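 note: Alexa488 bead fluorescence after subtracting the streptavidin-only scavenger bead signal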
Target sequence (Q99759 whole entry, looked up): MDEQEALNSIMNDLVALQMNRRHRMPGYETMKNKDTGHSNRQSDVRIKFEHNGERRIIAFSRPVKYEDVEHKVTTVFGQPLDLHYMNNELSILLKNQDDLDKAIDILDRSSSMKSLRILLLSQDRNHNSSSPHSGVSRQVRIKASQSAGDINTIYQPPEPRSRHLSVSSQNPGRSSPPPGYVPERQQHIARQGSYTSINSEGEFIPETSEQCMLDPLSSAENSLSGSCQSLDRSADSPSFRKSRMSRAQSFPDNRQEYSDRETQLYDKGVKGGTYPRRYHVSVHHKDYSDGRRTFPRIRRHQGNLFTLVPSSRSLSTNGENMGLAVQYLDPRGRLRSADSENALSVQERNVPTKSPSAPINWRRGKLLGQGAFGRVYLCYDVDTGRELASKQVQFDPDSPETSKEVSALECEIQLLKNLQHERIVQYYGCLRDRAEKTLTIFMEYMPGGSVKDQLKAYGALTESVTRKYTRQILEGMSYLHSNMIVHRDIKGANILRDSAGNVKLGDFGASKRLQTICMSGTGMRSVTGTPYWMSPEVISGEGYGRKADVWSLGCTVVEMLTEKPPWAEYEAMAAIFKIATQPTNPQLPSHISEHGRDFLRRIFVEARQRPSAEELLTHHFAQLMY
MEKK2mut PB1 HTS: MEK5 binding signal on mutant MEKK2 PB1, primary screen, biochemical, multiplex bead flow cytometry, Alexa488-MEK5 | Alexa488-MEK5 binding to MEKK2 mutant | percent response, % at 10 µM | hit rate 0.35% among 290,000 | AID 1530, 2009; in the data active = percent response above about 24%, passing the limit was not always enough
GRK2 inh: compounds blocking aptamer binding on GRK2 – biochemical, human GRK2, bead flow cytometry, HTS, primary screen; FAM-aptamer displacement from GRK2; hit rate 0.59% among 330,000; inhibition of aptamer binding, % at 10 µM;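 active = inhibition of aptamer binding above 40%, roughly 3 SD of noise, on plates passing a quality check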;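 note: median bead fluorescence of bound FAM aptamer so fluorescent compounds give negative values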
MEKK2wt confirm: modulators of MEK5 binding to wildtype MEKK2, confirmation, biochemical, single concentration, multiplex bead flow cytometry; shares compounds with MEKK3 PB1 HTS; Alexa488-MEK5 binding to MEKK2 WT; actives lie on both sides; binding response (% of control), % at 10 µM; hit rate 2.4% among 5,900; in the data active = binding response below about 16% or above about 210%; inactive = in between
MEKK2mut-MEK5: mutant MEKK2 PB1-MEK5 binding signal retest – biochemical, single concentration, multiplex bead flow cytometry, confirmation; AID 1893, 2009; hit rate 2% among 5,900; percent response, % at 10 µM; Alexa488-MEK5 binding to MEKK2 mutant; shares compounds with MEKK3 PB1 HTS; in the data active = percent response mostly above about 71%, no sharp cut-off; inactive = mostly below about 38%;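 note: higher means compound restores mutant binding toward wildtype level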
MEKK3 confirm: MEKK3 wild-type PB1 binding to MEK5, inhibitors, confirmation, biochemical, bead multiplex flow cytometry, single concentration, wildtype. hit rate 1.8% among 5,900. shares compounds with MEKK3 PB1 HTS. binding response (% of control), % at 10 µM. AID 1894, 2009. Alexa488-MEK5 binding to MEKK3; hits give low values;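 active = binding response below 72% of control, or above a set upper limit, though filed actives all read lower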;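 note: lower values mean stronger disruption of MEK5 binding to MEKK3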
A number is an active result; i = inactive; nt = not tested or not shown; [ ] = another dose, or the depositor's remark. Rows were chosen to be rich in hits. Some 2.9% of all compounds tested hit in one or more screens of this group.

SMILES	B2AR ag	MEKK2wt PB1 HTS	MEKK3 PB1 HTS	MEKK2mut PB1 HTS	GRK2 inh	MEKK2wt confirm	MEKK2mut-MEK5	MEKK3 confirm
CCN(CCNCC(O)COCc1ccc(Cl)cc1)c1cccc(C)c1 (configuration not stated)	i	159	i	i	i	i	i	i
Nc1nnc(SCC(=O)NC23CC4CC(CC(C4)C2)C3)s1	i	39[inhibitor]	41[inhibitor]	i	i	i	i	i
O=C1CCCN2N=C(SCC(=O)N3CCCCC3)SC2=N1	i	i	i	i	i	nt	nt	nt
Cc1ccc(NC(=O)C2=NNC(=O)CC2)cc1S(=O)(=O)Nc1ccc(SC(F)F)cc1	i	nt	nt	nt	i	nt	nt	nt
Cc1ccc(NC(=O)N(Cc2cccs2)Cc2cc3cc4c(cc3[nH]c2=O)OCO4)cc1	nt	i	130	i	i	i	i	i
Cc1c(C(=O)Nc2ccc(-c3nnc4n3CCCCC4)cc2)oc2ccc(Br)cc12	i	1.0[inhibitor]	i	i	i	i	i	i
COc1ccc(C)cc1Nc1n[n+](-c2ccccc2)c(-c2ccc(OC)c(OC)c2OC)s1	i	149.0	i	i	i	i	i	i
Cc1ccc2[nH]cc(CCNC(=O)CN3C(=O)c4ccccc4C3=O)c2c1	i	i	147	i	i	i	i	i
COC(=O)C1=NN(c2ccc(Cl)cc2)C2C(=O)N(c3ccccc3OC)C(=O)C12 (configuration not stated)	i	i	143	i	i	i	i	i
CC(=O)c1cccc(NC(=O)C(C)OC(=O)CCC2CCCCC2)c1 (configuration not stated)	i	nt	nt	nt	i	nt	nt	nt
O=c1ccc2cc3c(-c4ccccc4)coc3cc2o1	i	i	i	i	i	nt	nt	nt
O=C1CCCc2c1sc1nc3n(c(=O)c21)CCCCC3	i	139	i	i	i	i	i	i
C/C=C(\C)C(=O)NCCN1C2=NC[C@@H](C)N2C[C@@H]1Cc1ccc(OC)cc1	i	i	i	i	i	nt	nt	nt
Cc1csc(=O)n1CCC(=O)N(C)Cc1c(F)cccc1Cl	i	nt	nt	nt	i	nt	nt	nt
CC(C)(C)C(=O)Nc1ccc(NC(=O)C(C)(C)C)cc1	i	i	48[inhibitor]	i	i	i	i	i
COC(=O)c1sc(-c2ccc(Cl)cc2)cc1NC(=O)c1ccccc1C(=O)O	i	i	66[inhibitor]	i	i	i	i	i
CN(Cc1ccccc1OCCO)CC1CCCN(CCc2ccc(Cl)cc2)C1 (configuration not stated)	i	i	i	i	i	nt	nt	nt
O=C(NCc1ccccc1)c1ccc(NC(=O)C2CCC2)cc1	i	nt	nt	nt	nt	nt	nt	nt
N#CC1(Nc2ccc(C(=O)O)cc2)CCCC1	i	nt	nt	nt	nt	nt	nt	nt
COc1ccc(S(=O)(=O)N2CCN(C(=O)Cc3ccsc3)CC2)cc1	i	nt	nt	nt	nt	nt	nt	nt
O=C(N1CCN(c2ccccc2F)CC1)C1(c2cccs2)CCOCC1	i	i	134	i	i	i	i	i
CN(C)S(=O)(=O)c1ccc(Cl)c(C(=O)Nc2cccc3ncccc23)c1	i	i	i	i	i	nt	nt	nt
CCCCn1cc(C(C)(C)C)c(C#N)c1NC(C)=O	i	52[inhibitor]	46[inhibitor]	i	i	i	i	i
COc1ccc(-n2cc(-c3ccccc3)[nH]c2=S)cc1	i	i	130	i	i	i	i	i
COc1ccc(CCNC(=O)CCc2cn(C)c3ccccc23)c(OC)c1OC	i	i	i	27	i	i	i	i
SMILES	B2AR ag	MEKK2wt PB1 HTS	MEKK3 PB1 HTS	MEKK2mut PB1 HTS	GRK2 inh	MEKK2wt confirm	MEKK2mut-MEK5	MEKK3 confirm
O=[N+]([O-])c1ccccc1CN1CCN(Cc2ccccn2)CC1	i	1.0[inhibitor]	2.0[inhibitor]	i	i	i	i	i
CCn1c(C)c(C)c2cc(C(=O)NCCCN3CCOCC3)ccc21	i	i	i	i	i	nt	nt	nt
Cc1ccc(-c2onc3ccc(C4(C)OCCO4)cc23)cc1	i	i	i	i	i	nt	nt	nt
Cc1ccc(C)c(C(=O)Cn2ncc(Cl)c(Cl)c2=O)c1	i	i	i	i	i	nt	nt	nt
O=C(O)c1cccc(S(=O)(=O)Nc2ccc(N3CCCCC3)cc2)c1	i	nt	nt	nt	i	nt	nt	nt
O=C(OCC(=O)c1c[nH]c2ccccc12)c1cccc(S(=O)(=O)N2CCCCCC2)c1	i	i	130	i	i	i	i	i
COc1cc(/C=C2/SC(=S)N(CC(=O)Nc3nc4ccccc4s3)C2=O)cc(OC)c1OC	i	71[inhibitor]	i	i	i	i	i	i
CN(C)CCCN(C(=O)c1ccc(S(=O)(=O)N2CCc3ccccc32)cc1)c1nc2ccc(F)cc2s1	i	166	i	25	i	i	i	i
O=C(NCCCN1CCCCC1)c1ccc2c(c1)NC(=O)c1ccccc1S2	i	i	i	i	i	nt	nt	nt
Cc1nc2ccccc2c(-c2ccccc2)c1CC(=O)O	i	i	168.0	i	i	i	i	i
CCN(CC)c1ccc(/C=N/NS(=O)(=O)c2ccc(CNC(C)=O)cc2)cc1	i	i	145.0	i	i	i	i	i
COc1cc(/C=N\NC(=O)CNC(=O)C2COc3ccccc3O2)ccc1O (configuration not stated)	i	170	134	i	i	i	i	i
NC(=O)CCN1CCCCC1	i	i	i	i	i	nt	nt	nt
C=CCc1c(C)[nH]c2c(OC)cccc2c1=S	i	i	i	i	i	nt	nt	nt
O=C(NC1CC1)c1cc2cc3ccccc3nc2s1	i	i	i	i	i	nt	nt	nt
CCN(CC)c1ccc2cc(-c3nc4ccccc4[nH]3)c(=O)oc2c1	i	i	i	i	i	nt	nt	nt
Cc1cc(C)c2nc(N(CCN(C)C)C(=O)c3ccc4ccccc4c3)sc2c1	i	i	i	i	i	nt	nt	nt
COc1cc(Cl)c(C)cc1NC(=O)c1cc(S(=O)(=O)N(C)C)ccc1N1CCCC1	i	i	148	i	i	i	i	i
C=C1CCN([C@@H](CC(C)C)C(=O)NCc2ccccc2)S(=O)(=O)c2ccccc21	i	i	i	i	i	nt	nt	nt
CC1CN(C(=S)NC(=O)c2ccc(Cl)cc2)CC(C)O1 (configuration not stated)	i	i	i	i	i	nt	nt	nt
Cc1ccc2[nH]c(=O)c(CN(Cc3cccs3)C(=S)NCC3CCCO3)cc2c1 (configuration not stated)	i	i	138	i	i	i	i	i

Source: PubChem (NMMLSC)
